Compounds without any hit were thinned out: in the full panel of roughly 83,000, 20% have a hit.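 Assay: single dose, 48 h. Readout: percent growth (0 = no net growth; negative = cell death). Active: <10.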 A number with no mark means an inactive call. Active and inactive are the calls of the source.

Assay in all cases: NCI-60 one-dose screen, 48 h (100 = growth as untreated, 0 = no growth, -100 = all killed)
In test [1] the test system is HCT-15 colon. As to conditions: 10 µM unless noted.
The subject of test [2] is SNB-75 CNS. As to conditions: 10 µM unless noted.
The test system of test [3] is SNB-19 CNS. As to conditions: 10 µM unless noted.
Test [4] has as its system U251 CNS. As to conditions: 10 µM unless noted.
Test [5] has as its system PC-3 prostate. As to conditions: 10 µM unless noted.
Test [6] has as its system SK-MEL-5 melanoma. As to conditions: 10 µM unless noted.
The test system of test [7] is UACC-62 melanoma. As to conditions: 10 µM unless noted.
Test [8] concerns LOX IMVI melanoma. As to conditions: 10 µM.
Test [9] has as its system SK-MEL-28 melanoma. As to conditions: 10 µM unless noted.
Test [10] relates to SK-MEL-2 melanoma. As to conditions: 10 µM unless noted.
For test [11], the system named is EKVX NSCLC. As to conditions: 10 µM unless noted.
The subject of test [12] is SN12C renal. As to conditions: 10 µM unless noted.
In test [13] the test system is UO-31 renal. As to conditions: 10 µM unless noted.
Test [14] relates to TK-10 renal. As to conditions: 10 µM unless noted.
Test [15] relates to ACHN renal. As to conditions: 10 µM unless noted.
The subject of test [16] is CAKI-1 renal. As to conditions: 10 µM unless noted.
Test [17] has as its system A498 renal. As to conditions: 10 µM unless noted.
For test [18], the system named is CCRF-CEM leukemia. As to conditions: 10 µM unless noted.
Test [19] deals with MOLT-4 leukemia. As to conditions: 10 µM unless noted.
The subject of test [20] is HT29 colon. As to conditions: 10 µM unless noted.

In the case of `Cc1ccc(NC2=CC(=O)C(=O)c3ccccc32)cc1`, the growth in test [1] is 11.2%; in [2], -18.7% (active); in test [3], 28.4%; in test [4] it was 15.4%; in test [5], 28%; in test [6], -98.4% (active). Also, the growth is -33.9% (active) in test [7]; 0.472% (active) in [8]; -23.5% (active) in test [9]; 4.01% (active) in test [10]; 73% in test [11]; -39.2% (active) in test [12]. Besides, the growth was -18.4% (active) in test [13]; 42.4% in test [14]; 21.9% in [15]; 35.5% in test [16]; 63.2% in test [17]; 27% in test [18]. Further, the growth in test [19] is 28.7%.
Turning to `CCOC(=O)C1=NN(c2ccccc2)C(=O)/C1=C\N1C(=O)/C(=C/c2cccc(O)c2)SC1=S`, the growth in test [20] is 111%; in [2], 97.2%; in [3], 94.4%; in [4], 89%; in [5] it was 88%; in test [6] it was 95%. The growth in [7] is 91.9%; in [8], 88%; in [9], 111%; in test [10], 99.6%; in [11], 107%; in test [12], 82.3%. In addition, the growth in test [13] was 76%; in test [14], 117%; in test [15], 99.5%; in test [16], 100%; in test [17] it was 94.5%; in test [18], 93%. In test [19], the growth is 95.7%.
On to `O=C(CCl)N(c1ccccc1)c1ccccc1`, for which the growth in test [1] is 105%; in test [20] it was 114%; in [4], 98.1%; in test [5] it was 91.4%; in [6], 99.8%; in test [7], 95.6%. Moreover, the growth is 110% in test [9]; 97.7% in test [10]; 111% in test [11]; 99.6% in test [12]; 86.7% in test [13]; 105% in test [14]. The growth was 109% in test [15]; 105% in test [16]; 105% in test [17]; 92.7% in test [18]; 102% in test [19].
In the case of `S=C(SSC(=S)N1CCOCC1)N1CCOCC1`, the growth was 91.2% in test [1]; 104% in test [2]; 111% in [3]; 58.1% in test [4]; 77.6% in test [5]; 73.2% in [6]. The growth was 68.7% in [7]; 78.9% in test [8]; 106% in test [9]; 95.3% in test [11]; 99.7% in [12]; 76.9% in test [13]. In addition, the growth in [14] is 95.7%; in test [15] it was 98.3%; in [16], 79.1%; in test [17], 90.6%; in test [18] it was 21.9%; in [19], 93.6%.
`NNc1cccc([N+](=O)[O-])c1`: the growth in test [1] is 101%; in [20], 99.6%; in test [4] it was 89%; in [5] it was 86.4%; in test [6], 109%; in test [7] it was 77.2%. Further, the growth was 76.6% in test [8]; 115% in test [9]; 98% in test [10]; 79.9% in test [11]; 102% in test [12]; 83.1% in test [13]. Further, the growth is 98% in [14]; 88.7% in test [15]; 56% in test [16]; 83% in test [17]; 38.1% in [18]; 25.3% in test [19].

The values above are taken from PubChem BioAssay (NCI).
